A selection: hits, their analogues and other compounds. The true share with any hit is near 7.4%.
FLuc inh = Firefly luciferase inhibition profiling of diverse chemical library using quantitative high-throughput screening. Luciferin 4-monooxygenase (Photinus pyralis), P08659. 2.5% of 76,000 active. AID 1347043, 2019. Potency, µM (highest dose often 115 µM), usual class: inhibitors. purified P. pyralis luciferase, luminescence, biochemical; note: nearly all actives have a fitted effect of over 65% in size
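Luminescence read by CCD imager after adding enzyme (10nM final) to wells holding compound, titrated in qHTS. Substrates 10uM each D-luciferin and ATP; buffer 50mM Tris acetate pH 7.5, 10mM Mg acetate, Tween-20, BSA.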
hNpr1 antagonist = Natriuretic polypeptide receptor (hNpr1) antagonism - Primary qHTS; AID 1347048, 2019; Potency, µM (highest dose often 46.3 µM), inactives show top-dose activity change, negative = inhibition, most hits filed as inhibitors; 1.6% of 76,000 active; Atrial natriuretic peptide receptor 1 (Homo sapiens), P16066; HEK293 hNpr1 GloSensor cGMP, ANP-stimulated luminescence; calls by dose curve; note: nearly all actives have a fitted effect of over 60% in size
Target sequence (P16066 whole entry, looked up): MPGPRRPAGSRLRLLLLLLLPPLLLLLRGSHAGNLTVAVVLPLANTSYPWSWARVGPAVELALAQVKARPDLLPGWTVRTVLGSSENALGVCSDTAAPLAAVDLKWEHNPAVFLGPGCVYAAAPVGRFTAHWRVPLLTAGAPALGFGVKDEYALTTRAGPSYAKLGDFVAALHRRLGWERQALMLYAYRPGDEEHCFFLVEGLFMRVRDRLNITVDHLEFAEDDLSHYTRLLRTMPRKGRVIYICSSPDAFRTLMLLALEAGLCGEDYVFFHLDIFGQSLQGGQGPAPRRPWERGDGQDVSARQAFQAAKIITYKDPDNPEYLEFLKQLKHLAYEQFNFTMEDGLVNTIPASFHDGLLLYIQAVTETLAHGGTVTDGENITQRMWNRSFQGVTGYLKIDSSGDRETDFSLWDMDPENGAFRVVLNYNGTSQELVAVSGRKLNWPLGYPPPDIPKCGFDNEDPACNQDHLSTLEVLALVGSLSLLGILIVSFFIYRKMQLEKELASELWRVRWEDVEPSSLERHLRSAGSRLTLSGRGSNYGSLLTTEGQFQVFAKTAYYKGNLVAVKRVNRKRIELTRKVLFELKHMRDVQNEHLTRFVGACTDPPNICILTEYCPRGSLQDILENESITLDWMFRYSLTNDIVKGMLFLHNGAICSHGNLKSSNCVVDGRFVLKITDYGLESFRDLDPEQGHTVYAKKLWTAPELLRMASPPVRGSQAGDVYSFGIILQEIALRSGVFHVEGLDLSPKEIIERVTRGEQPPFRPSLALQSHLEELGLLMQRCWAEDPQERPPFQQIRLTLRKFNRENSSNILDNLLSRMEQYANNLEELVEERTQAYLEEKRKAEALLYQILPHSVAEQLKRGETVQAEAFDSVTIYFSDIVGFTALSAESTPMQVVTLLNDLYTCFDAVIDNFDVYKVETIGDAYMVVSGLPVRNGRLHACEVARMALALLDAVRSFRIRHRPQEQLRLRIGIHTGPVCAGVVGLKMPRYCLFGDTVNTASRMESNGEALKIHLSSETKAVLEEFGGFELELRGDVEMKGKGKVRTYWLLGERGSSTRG
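Compound pre-incubated 30 min at room temperature on GloSensor-loaded HEK293 cells stably carrying hNpr1 and the pGS-40F cGMP biosensor. Stimulation uses hNppA at 0.1 nM final; luminescence is taken at baseline and 20 min post-agonist.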
HEK293 tox = Cytotoxic Profiling in HEK 293 Cell Line of Diverse Libraries Using Quantitative High-Throughput Screening; HEK 293 viability, ATP luminescence (CellTiter-Glo), 48-72 h; Potency, µM (series often up to 115 µM), for the others: at the highest dose activity change, negative = cytotoxicity, actives largely listed as inhibitors; 6.6% of 94,000 active; note: nearly all actives have a fitted effect of over 60% in size
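Pintool-delivered compounds were incubated with HEK 293 cells (250 cells/well) at 37 degree Celsius for 48 or 72 hr. ATP-dependent luminescence (CellTiter-Glo) then reported remaining viable cells.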
SNCA expr inh = Primary qHTS assay for inhibitors of alpha-synuclein gene (SNCA) expression; HEK-293 SNCA-luciferase knock-in, luminescence, 24 h; Potency, µM (series often up to 57.2 µM), without a hit: at the highest dose activity change, negative = inhibition, actives largely listed as inhibitors; 0.17% of 140,000 active; AID 1671194, 2021;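 note: plate controls were DMSO cells for no effect and cell-free wells for full effect; nearly all actives have a fitted effect of over 45% in size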
NIH3T3 tox = Cytotoxic Profiling in NIH 3T3 Cell Line of Diverse Libraries Using Quantitative High-Throughput Screening. NIH 3T3 viability, CellTiter-Glo ATP luminescence, 48-72 h. Potency, µM (doses to about 96.7 µM), without a hit: at the highest dose activity change, negative = cytotoxicity, most hits filed as inhibitors. 4.3% of 94,000 active. AID 1345082, 2018; note: nearly all actives have a fitted effect of over 55% in size
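Viability of NIH 3T3 cells after 48 or 72 hr compound treatment at 37 °C was assessed by CellTiter-Glo, with luminescence imaged following a 10 min room-temperature step.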
SNCA viab count = GF-AFC viability counterscreen for inhibitors of alpha-synuclein gene (SNCA) expression; HEK-293-SNCA-luc viability, GF-AFC fluorescence, 24 h; Potency, µM (titrated, usually from 57.1 µM), for the others: top-dose activity change, negative = cytotoxicity, most hits filed as cytotoxic; 0.12% of 150,000 active; AID 1671193, 2021;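 note: 0% = DMSO-treated cells and -100% = medium-only wells without cells; nearly all actives have a fitted effect of over 30% in size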
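Cytotoxicity counterscreen: after 24 h compound treatment of genome-edited SNCA-luciferase HEK-293 cells, live-cell protease substrate GF-AFC read by fluorescence after 30 min; activity scaled between DMSO (0%) and medium-only (-100%), curves Hill-fitted.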
* marks the source's active call; other numbers are inactive results; i = inactive; ? = inconclusive; · = not tested or not shown; ! = not active in a repeat; [ ] = dose if it differs, or a comment. Unless noted, calls come from the whole dose curve; as a rule, active = well fitted curve in the direction sought with a large enough effect; inconclusive = small, poorly fitted or top-dose-only effect, or another doubt; inactive = no such curve, though single readings can be large; an effect the other way counts as inactive or inconclusive. Unless noted, % is set by controls: 0 for no effect and ±100 for the full control effect; potency is the fitted concentration of half-maximal effect.

SMILES | FLuc inh | hNpr1 antagonist | HEK293 tox | SNCA expr inh | NIH3T3 tox | SNCA viab count
COc1cccc(CNC(=O)C2CN(C3CCCC3)C(=O)N2)c1 (stereo unspecified) | · | · | i | 6%[87.6 µM] | -6%[138 µM] | 6%[12.5 µM]
O=C(NCc1cccs1)C1CCCN(c2ccnc3ccnn23)C1 (stereo unspecified) | · | · | 89µM* | -3%[87.6 µM] | ? | ?
CC(=O)Nc1cccc(NC(=O)CSc2ccc(-c3sc(-c4ccccc4)nc3C)nn2)c1 | · | · | · | 125% | · | ?
O=C(CCC1CCN(C(=O)[C@H]2C[C@@H]3C=C[C@H]2C3)CC1)N1CCC(Cc2ccccc2)CC1 | i | ? | 45µM* | -10% | ? | 8%
CC1=NS(=O)(=O)N(C)C=C1C(=O)OCc1nc(-c2ccc3c(c2)OCO3)no1 | ? | 11µM* | -10% | -13% | -6% | 12%
Oc1ccc(-c2nc(C3CC3)nc3c2CCN(Cc2ccccc2C(F)(F)F)CC3)cc1 | i | 0% | 32µM* | -27% | 32µM* | -26%
CN(C)C(=O)c1ccnc(-c2nnc3ccc(N4CCCCC4)nn23)c1 | i | -2%[70.6 µM] | 5%[172 µM] | -3%[87.6 µM] | 32µM* | 9%[87.6 µM]
Cc1ccc2nc(CO[C@H]3CN(Cc4cn(C)c5ccccc45)C[C@H]3F)[nH]c2c1 | i | ? | 89µM* | 4%[87.6 µM] | 79µM* | -21%[87.6 µM]
CCc1nn(-c2ccc(F)cc2)c(Oc2ccccc2)c1CCC(=O)NCC1CCCO1 (stereo unspecified) | i | ? | 40µM* | -4% | 32µM* | ?
CNC(=O)c1cc(C)nc2onc(C3CCN(C(=O)c4ccc(OC)cc4)C3)c12 (stereo unspecified) | · | · | 3% | · | -1% | ·
CCc1nnc(NC(=O)c2nc(S(=O)(=O)Cc3ccc(C)cc3)ncc2Cl)s1 | · | · | · | ? | · | 28µM*
NC(=O)c1cccnc1OC1CCN(C(=O)c2ccoc2)C1 (stereo unspecified) | i | 2% | -3% | ? | -7% | 11%
COc1cccc(C(=O)NC2CCN(C(=O)c3ccc(-c4ncccc4C#N)cc3)CC2)c1 | · | · | ? | -12% | ? | -12%[12.5 µM]
CC(C)CCN1CCCC2(CC(Cc3ccccc3)=NO2)C1 (stereo unspecified) | i | 9%[70.6 µM] | 100µM* | 29%[87.6 µM] | -20%[138 µM] | 1%[87.6 µM]
CCOc1ccccc1N1CCN(C(=O)c2ccc3c(c2)N(C)C2CCCCN2C3=O)CC1 (stereo unspecified) | i | -2% | ? | ? | ? | 29%[12.5 µM]
CCC(=O)N1Cc2ccccc2CC2(CCCN(C)C2)C1 (stereo unspecified) | · | · | 79µM* | 28%[87.6 µM] | ? | 2%[87.6 µM]
CCN1CCN(C(=O)c2nc3sccn3c2-c2ccc(C)cc2)CC1 | · | · | 2% | 7% | -10% | 0%
Cc1cccc(OCC(=O)Nc2ccc3nc(SCc4ccccc4)sc3c2)c1 | · | · | · | ? | · | -8%
O=C([C@@H]1CCCN1c1nccc(Nc2ccccc2Cl)n1)N1CCN(Cc2ccccc2)CC1 | · | · | ? | -15% | 45µM* | -2%[12.5 µM]
COc1ccccc1CN[C@H]1Cc2ccc(cc2)Nc2cc(ccc2OC)C[C@H](C(=O)NCc2ccccc2)N(C)C1=O | i | 3% | 40µM* | -10% | ? | -22%
CCn1cc(-c2ccc(Cl)cc2)cc1C(=O)N1CCN(C(C)C)CC1 | i | -9% | ? | -16% | 40µM* | -3%
Cc1cc(OC2CN(Cc3ccc(C#N)cc3)C2)ccc1F | i | ? | ? | -12%[87.6 µM] | ? | -17%[87.6 µM]
COc1ccc2nc([C@H]3CCN(C4CCCCC4)C3)[nH]c2c1 | 14µM* | ? | ? | -1%[87.6 µM] | ? | -7%[87.6 µM]
COc1ccc(Cl)cc1-c1ccc2c(c1)C(=O)N1CC[C@H](NC(=O)c3cccs3)[C@H]1C(=O)N2 | i | ? | 35µM* | ? | ? | ?
CC(=O)NC1(C)CCN(Cc2ccccc2-c2ccccc2Oc2ccccc2)C1 (stereo unspecified) | i | -18%[70.6 µM] | ? | ? | 79µM* | ?
SMILES | FLuc inh | hNpr1 antagonist | HEK293 tox | SNCA expr inh | NIH3T3 tox | SNCA viab count
CC(C)(C)C(=O)NC1CCN(Cc2ccc(-c3ccsc3)cc2)C1 (stereo unspecified) | · | · | ? | 11% | ? | 3%
O=C(NC1CCN(Cc2cccc(-c3cccs3)c2)CC1)c1cccc(Cl)c1 | · | · | 20µM*! | ? | ? | 7%[12.5 µM]
CC#CCn1cc2c3c(cccc31)[C@H](CC(C)C)N[C@H](C(=O)N1CCN(C)CC1)C2 | i | 2%[70.6 µM] | ? | -11%[87.6 µM] | 89µM* | -1%[87.6 µM]
O=c1ncn(CC2CC2)c2ccc(-c3ccc(Cl)cc3)nc12 | i | -13%[70.6 µM] | -19%[172 µM] | 137%[87.6 µM] | ? | 7%[87.6 µM]
O=C(c1ccccc1F)N1CCC(C(=O)N2CCC(c3nc4ccncc4[nH]3)C2)CC1 (stereo unspecified) | · | · | 1% | -16% | -9% | 0%
O=C(c1ccc(Cl)cc1)N(Cc1ccco1)Cc1ccco1 | · | · | · | 13% | · | 0%
Cc1nn2c(c1-c1cccnc1N1CCOCC1)N(Cc1ccccc1F)CCC2 | i | -18%[70.6 µM] | ? | -10%[87.6 µM] | ? | -2%[87.6 µM]
COc1cccc(CN2C(=O)OC3(CCN(C(=O)Cc4ccccn4)CC3)C2(C)c2cccnc2)c1 (stereo unspecified) | i | 9% | i | -24% | 35µM* | 2%
O=C(NCc1cccc(F)c1)C1(c2ccc(Cl)cc2)CCOCC1 | · | · | ? | · | -23%[138 µM] | ·
O=[S+]([O-])(NC1CCN(c2ccnc3ccnn23)CC1)c1ccccc1 | · | · | ? | -24% | ? | 3%
Cc1ccc(C2Cn3cnc(C(=O)N4CCC(C(=O)NCc5ccccc5Cl)CC4)c3CO2)cc1 (stereo unspecified) | 35µM* | -6% | ? | 6% | -34% | 1%
Cc1ccc(-c2c(C(=O)NCc3cccs3)nc3sccn23)cc1 | · | · | ? | 9%[87.6 µM] | -11%[138 µM] | -6%[87.6 µM]
COc1ccc(Cn2c(=O)c(C(=O)Nc3ccc(F)cc3)nc3cccnc32)cc1 | · | · | i | 95% | -12% | 2%
COc1ccc(F)cc1-c1cccc(C(=O)NCC(=O)NCc2ccc3c(c2)OCO3)c1 | · | · | 50µM* | · | ? | ·

Assay outcomes from PubChem.
